Assay outcomes as filed in PubChem.
PI5P4K alpha inh: inhibitors of human PI5P4K alpha; 330,000 compounds, 1.2% hits; PI5P4Kalpha enzyme, ADP-Glo luminescence, 60 min; hits give low values; max response, %; P48426; active = max response of -50% or lower; inconclusive = between -30% and -50%; inactive = -30% or higher; note: value at the top dose of about 77 µM
Target sequence (P48426 whole entry, looked up): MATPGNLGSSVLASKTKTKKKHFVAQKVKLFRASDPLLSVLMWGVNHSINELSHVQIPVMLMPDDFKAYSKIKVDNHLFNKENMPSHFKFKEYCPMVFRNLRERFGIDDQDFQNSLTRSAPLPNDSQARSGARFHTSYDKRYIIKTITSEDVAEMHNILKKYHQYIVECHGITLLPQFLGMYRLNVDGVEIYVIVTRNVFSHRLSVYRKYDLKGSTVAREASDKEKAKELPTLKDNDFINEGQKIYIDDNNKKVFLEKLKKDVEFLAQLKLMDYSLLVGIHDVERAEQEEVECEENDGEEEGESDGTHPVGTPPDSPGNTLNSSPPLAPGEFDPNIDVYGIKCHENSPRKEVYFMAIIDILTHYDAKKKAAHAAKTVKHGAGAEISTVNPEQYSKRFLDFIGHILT
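Human PI5P4Kalpha with substrate in 0.038 M HEPES pH 7.4, 0.28 mM EGTA, 0.1% CHAPS, 5% DMSO; reaction started with 5 microM ATP (final), 60 min at room temperature. ADP formed read by ADP-Glo luminescence.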
PI4K2A block: blocks human PI4K2A kinase activity | purified PI4K2A, ADP-Glo luminescence, 1 h; hits give low values | activity change, negative = inhibition, % at 76.9 µM | 420,000 compounds, 0.13% hits | AID 1346378; in the data active = activity change below about -50%; inconclusive = mostly about -30% to -49%
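PI4K2A activity was measured by ADP-Glo luminescence: enzyme (4 ug/mL stock) and phosphatidylinositol (1.2 mM stock) in Tris pH 7.5/MgCl2/EGTA/Triton X-100 buffer were reacted with ATP (300 microM stock) for one hour at ambient temperature.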
PGK inhibitor: blocks T. brucei phosphoglycerate kinase. PGK/GAPDH coupled, Kinase-Glo luminescence, 60 min. AID 602233. P07378. 380,000 compounds, 0.043% hits. Potency, µM (doses to about 57.5 µM), most hits filed as inhibitors; note: nearly all actives have a fitted effect of over 60% in size
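Recombinant glycosomal PGK reaction used 1,3-bisphosphoglycerate generated in-well by GAPDH (100nM final) in 100mM TEA pH 7.6, 5mM MgCl2, 0.01% Tween-20. After 60 minutes at room temperature, ATP was read by Kinase-Glo Plus luminescence end-point.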
Pin1 inh: blocks the human prolyl isomerase Pin1 | Q13526 | Pin1 FP peptide displacement, HiFluor488, 10 min | Potency, µM (doses to about 115 µM), usual class: inhibitors | 390,000 compounds, 0.009% hits; active = well fitted inhibition curve with a large enough effect in the polarisation, with a control signal flat, not every such curve was filed as active; inconclusive = small, poorly fitted or top-dose-only effect, or effect the other way, or a change in a side signal; inactive = no such curve, though single readings can be large or run the other way; the % refers to the polarisation
Target sequence (Q13526 whole entry, looked up): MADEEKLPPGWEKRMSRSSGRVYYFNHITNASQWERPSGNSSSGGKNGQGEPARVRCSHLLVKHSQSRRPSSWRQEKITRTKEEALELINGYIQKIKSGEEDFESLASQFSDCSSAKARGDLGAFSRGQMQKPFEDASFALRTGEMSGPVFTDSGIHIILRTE
ADP-Glo counter: counter-screen for PI5P4K inhibitors: ADP-Glo detection interference, no enzyme; shares compounds with PI5P4K alpha inh; Potency, µM (titrated, usually from 76.9 µM), hits mostly inhibitors; AID 743285; 1,100 tested, under 10 active; ADP-Glo detection counter-screen, luciferase luminescence, no enzyme
Large screens that a line does not name were inactive (follow-up assays come after a bar, where shown). This excerpt belongs to a sample that is enriched for hits. Unless noted, calls come from the whole dose curve; as a rule, active = well fitted curve in the direction sought with a large enough effect; inconclusive = small, poorly fitted or top-dose-only effect, or another doubt; inactive = no such curve, though single readings can be large; an effect the other way counts as inactive or inconclusive.

CCOC(=O)c1ccc(N2C(=O)CC(C(=O)OC)=C2C)cc1	none
Cc1oc(-c2ccc(Cl)cc2)cc1C(=O)N1CCC1(C)C(=O)O (centres undefined)	PI5P4K alpha inh -52 (no result: PGK inhibitor, Pin1 inh) | ADP-Glo counter inactive
Cc1cc(-c2csc(N)n2)c(C)n1CCC(C)C	PI5P4K alpha inh -64.4, PI4K2A block inconclusive, Pin1 inh inconclusive | ADP-Glo counter inactive
CCCn1c(=O)c2[nH]c(-c3ccc(S(=O)(=O)O)cc3)nc2n(CCC)c1=O	PI5P4K alpha inh -82 | ADP-Glo counter inactive
O=C(O)c1ccc2c(c1)C1C=CCC1C(c1ccncc1)N2 (centres undefined)	Pin1 inh inconclusive
CCOc1ccccc1NC(=O)c1c(NC(=O)CCC(=O)O)sc2c1CCCCC2	none | ADP-Glo counter inactive
O=C(NCc1ccc(Cl)cc1)c1cccc(NC2=NC3CS(=O)(=O)CC3S2)c1 (centres undefined)	none
Nc1nc(N)c2cc(S(=O)(=O)c3cccc(C(F)(F)F)c3)ccc2n1	PI5P4K alpha inh -54 (no result: Pin1 inh) | ADP-Glo counter inactive
Cc1ccc2[nH]c3ccccc3c(=O)c2c1	Pin1 inh inconclusive
O=C(Cc1ccccc1)N[C@@H](Cc1ccccc1)C(=O)O	none
NC(=O)c1ccc(NC(=O)CS(=O)(=O)c2cn(CC(=O)N3CCCCC3)c3ccccc23)cc1	none
COc1ccc(OC)c(/C=C2\SC(=S)N(NS(=O)(=O)c3ccccc3)C2=O)c1	PI5P4K alpha inh inconclusive
CN1OC[C@@H]2CN3C(=O)N(c4cccc5ccccc45)c4ccccc4[C@@H]3C[C@@H]21	PI5P4K alpha inh -53 (no result: PGK inhibitor, Pin1 inh) | ADP-Glo counter inactive
COc1ccc(C(=O)NC(CCSC)C(=O)N2CCCCCC2)cc1 (centres undefined)	PI5P4K alpha inh -76 | ADP-Glo counter inactive
CCN(CC)C(=O)c1cc(Cl)ccn1	PI5P4K alpha inh inconclusive | ADP-Glo counter inactive
COc1cccc(NC(=O)c2ccc3nc(Cc4ccccc4)oc3c2)c1	none (no result: PI5P4K alpha inh)
Cc1ccc(-n2c(SCC(=O)Nc3ccc4c5c(cccc35)CC4)nc(O)cc2=O)cc1	PI5P4K alpha inh -51 | ADP-Glo counter inactive
Fc1ccc(Nc2nc(NCc3ccco3)c3ccccc3n2)cc1	Pin1 inh inconclusive (no result: PI5P4K alpha inh) | ADP-Glo counter inactive
CCN(CC)CCCCCC(=O)Nc1ccccc1C(=O)Nc1ccccc1	none | ADP-Glo counter inactive
O=C(Nc1ccc2cn[nH]c2c1)c1c(Cl)cccc1Cl	none
CCOC(=O)C1CCCN(C(=O)c2cc(-c3ccco3)nc3ccccc23)C1 (centres undefined)	PI5P4K alpha inh -84.5, PI4K2A block inconclusive, PGK inhibitor inconclusive (no result: Pin1 inh) | ADP-Glo counter inactive
CCn1c(SCc2nc3sc(C(=O)O)c(C)c3c(=O)[nH]2)nc2ccccc21	PI5P4K alpha inh -64, PGK inhibitor 20µM, Pin1 inh inconclusive | ADP-Glo counter inactive
Cc1ccc(NC(=O)c2c3c(nc4ccccc24)CCC3)cc1S(=O)(=O)N(C)C	PI5P4K alpha inh -52, Pin1 inh inconclusive | ADP-Glo counter inactive
NC1=C(Cl)C(=O)c2ccc(S(N)(=O)=O)cc2C1=O	PI5P4K alpha inh inconclusive, PI4K2A block inconclusive
O=C1Nc2ccc(S(=O)(=O)NCc3ccccn3)c3cccc1c23	PI5P4K alpha inh -60 | ADP-Glo counter inactive
CNC(=O)COC(=O)c1cc(-c2ccco2)nc2ccccc12	PI5P4K alpha inh -87.0, PGK inhibitor inconclusive, Pin1 inh inconclusive | ADP-Glo counter inactive
O=C(NCc1cccc(F)c1)Nc1nnc([C@H]2C[C@H](O)[C@@H](CO)O2)s1	PI5P4K alpha inh -50 (no result: PGK inhibitor, Pin1 inh) | ADP-Glo counter inactive
OC(c1ccc(F)c(F)c1)c1nc(-c2cccc(F)c2)cs1 (centres undefined)	none (no result: PGK inhibitor, Pin1 inh)
COC(=O)CSc1nc(C)cc(C)n1	PI5P4K alpha inh -67.3 | ADP-Glo counter inactive
COC(=O)CCC(=O)OC1(C)C(=O)C2=CN(C3CC3)C(c3ccc(OC)cc3)=CC2=C(Br)C1=O (centres undefined)	Pin1 inh inconclusive
Cc1ccc2[nH]c(=O)c(CN(CCCO)Cc3nnnn3Cc3ccccc3)cc2c1	none (no result: PI5P4K alpha inh, PI4K2A block, PGK inhibitor)
O=C(O)c1cccc(NC(=O)c2cn(-c3ccccc3)nc2-c2cc3ccccc3o2)c1	PI5P4K alpha inh -52.6 (no result: Pin1 inh) | ADP-Glo counter inactive
CCc1cc(=O)oc2cc(C)c(CN3CCCCC3)c(O)c12	PI5P4K alpha inh -64, PI4K2A block inconclusive, Pin1 inh inconclusive | ADP-Glo counter inactive
O=C(Cc1cccs1)Nc1nnc(SCc2cccc3ccccc23)s1	PI5P4K alpha inh -53 | ADP-Glo counter inactive
CC(C)NC(=O)c1ccc2c(=O)n(CC3CCCO3)c(=S)[nH]c2c1 (centres undefined)	none
CC(=O)c1c(C)oc2ccc(NS(=O)(=O)c3ccc(C)cc3)cc12	none
O=c1cc(-c2ccc(O)cc2)oc2c(-c3c(O)cc(O)c4c(=O)cc(-c5ccc(O)cc5)oc34)c(O)cc(O)c12	PI5P4K alpha inh inconclusive
O=[N+]([O-])c1ccc2nc(-c3ccc(Cl)cc3)[nH]c2c1	PI5P4K alpha inh inconclusive
O=C(c1ccc(=O)oc1)N1CCCc2ccccc21	PI5P4K alpha inh -57, PGK inhibitor inconclusive, Pin1 inh inconclusive | ADP-Glo counter inactive
CCC(C(=O)OCCN1CCOC(c2ccccc2)C1C)c1ccccc1 (centres undefined)	none (no result: PI5P4K alpha inh, PGK inhibitor, Pin1 inh)
O=C(CNC(=O)c1ccc2ccccc2c1)OC(C(=O)Nc1cc(C(F)(F)F)ccc1Cl)c1ccccc1 (centres undefined)	none (no result: PI5P4K alpha inh, PI4K2A block, PGK inhibitor)
Cc1cccc(C(=O)Nc2scc(-c3ccc(Br)cc3)c2C(=O)O)c1	PI5P4K alpha inh inconclusive, Pin1 inh inconclusive
CCCCOc1ccc(S(=O)(=O)NC(=O)C2(C)CCN2C(=O)CCc2ccccc2)cc1 (centres undefined)	PI5P4K alpha inh -53.3 (no result: PGK inhibitor, Pin1 inh) | ADP-Glo counter inactive
CCOC(=O)CSc1nc(C)cc(C)n1	none
Cc1ccccc1C(=O)Nc1ccc(C(=O)N2CCCC(N(C)C)c3ccccc32)cc1 (centres undefined)	none (no result: PI5P4K alpha inh, PGK inhibitor, Pin1 inh)
O=C(OCc1ccco1)c1ccc(S(=O)(=O)N2CCCCC2)cc1	PI5P4K alpha inh -52.2 | ADP-Glo counter inactive
COC(=O)CCC(=O)OC1(C)C(=O)C2=CN(CC3CC3)C(c3ccc(OC)cc3)=CC2=C(Br)C1=O (centres undefined)	PI5P4K alpha inh -53, Pin1 inh inconclusive | ADP-Glo counter inactive
Cc1ccc(-c2csc(NC(=O)c3ccccc3Cl)c2C(=O)O)cc1	PI5P4K alpha inh -54.6 | ADP-Glo counter inactive
Cc1sc2ncn(CC(=O)N3CCC(C(N)=O)CC3)c(=O)c2c1S(=O)(=O)N1CC(C)CC(C)C1 (centres undefined)	PI5P4K alpha inh -90, Pin1 inh inconclusive | ADP-Glo counter inactive
COc1ccc(CCNC(=O)c2cc(-c3ccco3)nc3ccccc23)cc1	PI5P4K alpha inh -60.6 | ADP-Glo counter inactive
